Measured values: ChEMBL document CHEMBL3988442, “University of Dundee, Small-Polar-MMV Screening Library” (2021)
The whole screen tested about 38,000 compounds, of which about 1,200 (3.2%) showed an effect of 50% or more. The median lay at about -58%. This excerpt belongs to a sample that is enriched for strong results.

Test system: Plasmodium falciparum
Assay: Calibr Malaria Delayed Death Assay SOP
Format: functional, organism-based
Design: scale not given: in the data most compounds retested in dose-response had high values
Details: concentration 4.99e-06 (unit not given; other assays of the set use mol/L)

SMILES	Percent Effect
CC(=O)Nc1cccc(-c2ccccc2CCN)c1	-111.2%
O=C(NC[C@H]1C[C@@H]2CCN1C[C@@H]2CN1CCCCC1)Nc1ccccc1	-35.07%
O=C(O)C(F)(F)F.O=C(O)C(F)(F)F.O=C(O)C(F)(F)F.c1cc(COC[C@]23COC[C@H]2CN(Cc2ccncc2)C3)ccn1	-128.8%
COCCN1CCC(CNC(=O)CCc2cc(F)ccc2F)C1 (centres undefined)	-6.086%
O=C(c1cccnc1SC/C=C/c1ccccc1)N1CCOCC(O)C1 (centres undefined)	53.57%
CC(C)N1CCC(CNC(=O)COc2ccc(F)cc2F)C1 (centres undefined)	52.83%
Cc1ccccc1C(C(=O)NCCn1cccc1)N(C)C (centres undefined)	36.37%
Cc1cc(NC(=O)NCCOc2ccc(Cl)cn2)no1	-49.88%
CCCS(=O)(=O)NCCc1ncc(C)s1	-127.4%
NC(=O)Nc1ccc(C(=O)NCCn2cccc2)cc1	-116.7%
COc1ncccc1CNCc1c(C(C)C)nn(C)c1Cl	51.46%
NCC1(c2cccc(C(F)(F)F)c2)CCC1	23%
COCc1noc(CNc2nc(C3CCCC3)nc3c2CCNCC3)n1	26.49%
CC(=O)Nc1nc2c(s1)C1(CCCC1)Nc1ccccc1S2	-91.88%
COc1c(CNCc2ccccc2Cn2cncn2)c(C)nn1C	-2.524%
COc1ccc(OCCN(C)C(=O)c2ccc(OC)cc2O)cc1	-28.6%
Cc1ccccc1C(C(=O)NCCN1CCC(CO)CC1)N(C)C (centres undefined)	-106.7%
CC1CCN(c2nc3ncc4c(c3c(=O)[nH]2)CC(C)(C)CC4=O)CC1	-163.1%
O=C(c1cccnc1SC/C=C/c1ccccc1)N1CC[C@H](O)C1	-73.62%
CN(Cc1ccc(-n2cccn2)cc1)c1nc(N)nc2c1CCNCC2	57.31%

SMILES	Percent Effect
CCSc1ncc(-c2cc(C3CC3)nc(N)c2C#N)cn1	1.431%
CN(Cc1ccncc1)C1COC2(CCN(Cc3nccn3C)CC2)C1.O=C(O)C(F)(F)F.O=C(O)C(F)(F)F.O=C(O)C(F)(F)F (centres undefined)	-27.83%
Cc1ccc(C(=O)N2CCC3(CCN3Cc3ccc(F)cc3)C2)cn1.O=C(O)C(F)(F)F (centres undefined)	-82.72%
Cc1cc2n(n1)CC(CNC1CCN(Cc3ccccn3)CC1)CN2 (centres undefined)	-56.82%
Cc1cccc(C)c1OCCCN1CCN(CC2CCCO2)CC1 (centres undefined)	11.15%
CCN(C)C(=O)c1cccc(C(=O)N(C)Cc2cccc(O)c2)c1	-54.27%
COc1c(CNCc2cccc(Cn3cccn3)c2)c(C)nn1C	6.408%
CC(=O)N1CCO[C@@H]2CN(C(=O)NCc3ccccc3)CC[C@@H]2C1	-111.3%
CCCNc1ncc(-c2cc(C3CC3)nc(N)c2C#N)cn1	54.19%
OC1=C2C(=Nc3n[nH]c(O)c3C2c2ccccc2Cl)CCC1 (centres undefined)	-169.8%
CC(C)c1nn(C)c(Cl)c1CNCC(O)c1cccc(F)c1.Cl (centres undefined)	81.83%
O=S(=O)(NC[C@H]1C[C@@H]2CCN1C[C@@H]2CN1CCCC1)c1ccc(Cl)cc1	89.33%
CN1CCN(CCNC(=O)C(OC2CCCC2)c2ccccc2)CC1 (centres undefined)	38.55%
CN(C)c1cc(C(=O)NCCc2n[nH]c(=O)[nH]2)ccn1	-61.85%
COc1ccc(-c2ccnc(N)c2)c(OC)c1	-94.95%
O=C(O)C(F)(F)F.O=C(O)C(F)(F)F.c1cncc(-c2ccc3c(c2)CCC32CCN(Cc3ccco3)CC2)c1	73.11%
Cc1cnn(CC2CN(Cc3nc(C4CC4)no3)CCO2)c1 (centres undefined)	-0.1422%
Cc1cccc(CN(Cc2ccccc2)Cc2nccs2)n1	-42.32%
CCOCc1nc2c(c(N(C)Cc3ccsc3)n1)CCNCC2	63.06%
Cc1cc(S(=O)(=O)N2CCCc3ccccc32)sc1C(=O)O	-124.8%

SMILES	Percent Effect
O=C(O)C(F)(F)F.O=C1COC2(CCN(c3ncccn3)CC2)CN1Cc1ccccn1	-77.45%
CC(C)c1nc(C2CCCN2C(=O)CCn2cncn2)no1 (centres undefined)	-126.6%
O=C(O)C(F)(F)F.O=C(O)C(F)(F)F.OCCN1CC2(CCN(CC3CC3)CC2)c2ccccc21	-50.6%
Cc1ccc([C@H]2CN(C(=O)C3CCC3)C[C@@H]2N)o1	-3.638%
Cc1ccc(NC2CCN(C(=O)COc3ccccc3)CC2)nn1	-125.7%
Cc1nn(C)c(Oc2ccc(Cl)cc2)c1CN1CCC(CN)C1 (centres undefined)	92.45%
CCS(=O)(=O)N1CCC2(CC1)CN(CC1CCOC1)c1ccccc12.O=C(O)C(F)(F)F (centres undefined)	19.88%
COc1cccc(Cn2cc(N3C(=O)[C@H]4CCCC[C@H]4C3=O)cn2)c1	-60.69%
CC(C)c1nn(C)c(N(C)C)c1CNCC(O)c1ccccc1F (centres undefined)	-90.64%
Cc1noc(-c2ccnc(N3CCC(CN4CCOCC4)CC3)c2)n1	-57.29%
O=C(O)C(F)(F)F.O=C(O)C(F)(F)F.c1cc(CN2CCC3(CC2)COC(COCC2CC2)C3)ccn1 (centres undefined)	-17.94%
OC(CNc1ncnc2c1CCNCC2)C(F)(F)F (centres undefined)	-185.3%
Cc1cc(C)c2cc(CNCc3cccnc3)c3nn(C)c(=O)n3c2c1	28.22%
Cc1nn(C)c(Oc2ccccc2)c1CNC1CCOc2ccccc21 (centres undefined)	-79.66%
COc1cc(C)sc1C(=O)NCCC(=O)N(C)c1ccccc1	32.05%
CN(Cc1nccs1)c1nc(-c2ccccn2)nc2c1CCNCC2	83.34%
Cc1ccn(CCC(=O)NCc2ccc(C)o2)n1	-117.2%
O=C(c1ccccc1Cl)N1CC[C@H](O)[C@@H](N2CCOCC2)CC1	-83.45%
c1coc(CN2CCn3c(nc4ccccc43)C2)c1	-138.4%
